# Measurements reported in the supplement of paper PMC9254222.
# Whole data set: some 1,100 compounds, median “Wnt reporter firefly/Renilla luciferase ratio relative to plate median” near 1.1, cut for the highest 2% near 1.6. For the sample, the highest values were picked, then their nearest neighbours and some compounds at random.
# Tested on: HEK293T (UBE3A T485A transfected, BAR Wnt reporter)
# Test: Wnt reporter firefly/Renilla luciferase ratio relative to plate median (fold (linear ratio)); higher = more Wnt/beta-catenin reporter activation
# Details: 24 h
# Summary of the method: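 HEK293T cells were seeded at 4500 cells/well in white 384-well plates and grown in DMEM with 10% FBS at 37°C and 5% CO2. The cells were transfected using Fugene 6 with a BAR firefly luciferase Wnt reporter, TK-Renilla and an expression plasmid, and four hours later robots added the chemicals at 0.01–100 uM for 24 h before a Dual-Glo luciferase readout. Wnt activity was taken as the firefly/Renilla ratio and cell health as raw Renilla, each median-centred per plate. Values are averages of four biological replicates.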
SMILES,Wnt reporter firefly/Renilla luciferase ratio (concentration: 0.01 uM),Wnt reporter firefly/Renilla luciferase ratio (concentration: 0.1 uM),Wnt reporter firefly/Renilla luciferase ratio (concentration: 1 uM),Wnt reporter firefly/Renilla luciferase ratio (concentration: 10 uM),Wnt reporter firefly/Renilla luciferase ratio (concentration: 100 uM)
CCc1cccc(CC)c1N(COC)C(=O)CCl [Alachlor],0.923,0.977,0.938,0.799,0.366
Oc1ccccc1Cl [2-Chlorophenol],,0.951,0.944,1.24,1.52
Clc1ccc(C(c2ccccc2Cl)C(Cl)(Cl)Cl)cc1 (configuration not stated),,0.989,0.858,0.978,1.08
"Clc1ccccc1Cl [1,2-Dichlorobenzene]",,0.904,1.01,0.88,1.62
C=C(C)[C@H]1Cc2c(ccc3c2O[C@@H]2COc4cc(OC)c(OC)cc4[C@@H]2C3=O)O1 [Rotenone],0.948,0.675,0.7,0.862,
N#Cc1nn(-c2c(Cl)cc(C(F)(F)F)cc2Cl)c(N)c1S(=O)C(F)(F)F (configuration not stated) [Fipronil],0.954,0.896,0.987,0.889,0.402
"CCN(CC)CCO [N,N-Diethylethanolamine]",,1.01,1.07,0.956,1.44
O=C(Nc1ccccc1)Nc1ccnc(Cl)c1 [Forchlorfenuron],1.1,1.16,0.957,0.694,
CCOP(=S)(OCC)SCn1c(=O)oc2cc(Cl)ccc21 [Phosalone],1.62,1.45,1.27,1.03,0.607
"Clc1cccc(Cl)c1 [1,3-Dichlorobenzene]",,1.15,1.18,1.45,1.77
ClC1(Cl)C2(Cl)C3(Cl)C4(Cl)C(Cl)(Cl)C5(Cl)C3(Cl)C1(Cl)C5(Cl)C24Cl (configuration not stated) [Mirex],,1.02,1.05,0.921,1.28
CNC(=O)ON=C(SC)C(=O)N(C)C [Oxamyl],1.55,1.22,1.11,1.43,0.291
COS(=O)(=O)[O-].Cn1c(-c2ccccc2)cc(-c2ccccc2)[n+]1C [Difenzoquat metilsulfate],0.771,0.813,1.1,0.847,0.425
CCCCCCCCn1sccc1=O [Octhilinone],,1.02,1.15,1.07,
"Cc1ccc(N)c(N)c1 [3,4-Diaminotoluene]",,1.18,1.26,1.2,
CCOC(=O)COc1cc(-c2nn(C)c(OC(F)F)c2Cl)c(F)cc1Cl [Pyraflufen-ethyl],1.13,1.63,1.05,1.09,1.13
CCCCCCCc1ccc(O)cc1 [4-Heptylphenol],,0.655,0.978,1.2,1.01
